Screening data deposited in PubChem BioAssay by National Center for Advancing Translational Sciences (NCATS).
3T3 cytotox – Cytotoxic Profiling in NIH 3T3 Cell Line of Diverse Libraries Using Quantitative High-Throughput Screening | NIH 3T3 viability, CellTiter-Glo ATP luminescence, 48-72 h | Potency, µM (top dose mostly 96.7 µM), hits mostly inhibitors | hit rate 4.3% among 94,000 | AID 1345082, 2018; note: nearly all actives have a fitted effect of over 55% in size
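Cells were seeded at 400 per well, treated with pin-transferred compound, and kept 48 or 72 hr at 37 °C before CellTiter-Glo addition and luminescence imaging of cellular ATP.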
GPT2 inh – Primary qHTS assay for inhibitors of Glutamate pyruvate transaminase 2 (GPT2); hit rate 0.25% among 100,000; Recombinant GPT2, coupled pyruvate oxidase/HRP Amplex Red fluorescence; Potency, µM (doses to about 57.7 µM), hits mostly inhibitors; note: nearly all actives have a fitted effect of over 60% in size
Target sequence (Q8TD30 whole entry, looked up): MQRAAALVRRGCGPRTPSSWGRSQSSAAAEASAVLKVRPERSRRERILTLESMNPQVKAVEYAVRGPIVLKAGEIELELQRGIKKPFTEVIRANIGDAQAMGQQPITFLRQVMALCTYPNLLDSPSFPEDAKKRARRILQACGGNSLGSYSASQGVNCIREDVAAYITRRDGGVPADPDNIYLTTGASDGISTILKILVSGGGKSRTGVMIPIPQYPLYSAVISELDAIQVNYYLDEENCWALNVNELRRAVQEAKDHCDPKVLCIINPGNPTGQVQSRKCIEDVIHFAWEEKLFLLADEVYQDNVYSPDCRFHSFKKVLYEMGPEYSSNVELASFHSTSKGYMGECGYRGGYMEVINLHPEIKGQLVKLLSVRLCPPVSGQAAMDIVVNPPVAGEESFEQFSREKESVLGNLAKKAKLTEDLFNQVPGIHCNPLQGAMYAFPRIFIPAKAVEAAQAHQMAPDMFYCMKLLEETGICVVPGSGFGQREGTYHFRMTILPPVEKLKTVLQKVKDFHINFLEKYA
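Fluorescence read-out: pyruvate from GPT2 turnover coupled to pyruvate oxidase, HRP and Amplex Red (0.2mM ThPP, 0.2U/mL PO and HRP, 50uM Amplex final). Substrates 250uM a-KG, 2mM L-alanine; enzyme 10ng/uL; 30 min RT.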
HEK cytotox – Cytotoxic Profiling in HEK 293 Cell Line of Diverse Libraries Using Quantitative High-Throughput Screening; HEK 293 viability, ATP luminescence (CellTiter-Glo), 48-72 h; Potency, µM (titrated, usually from 115 µM), most hits filed as inhibitors; hit rate 6.6% among 94,000; AID 1345083, 2018; note: nearly all actives have a fitted effect of over 60% in size
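HEK 293 cells seeded at 250 cells/well were exposed to compound for 48 or 72 hr at 37 degree Celsius. Viability taken as ATP content by CellTiter-Glo luminescence.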
hNpr1 antagonist – Natriuretic polypeptide receptor (hNpr1) antagonism - Primary qHTS. Atrial natriuretic peptide receptor 1 (Homo sapiens), P16066. HEK293 hNpr1 GloSensor cGMP, ANP-stimulated luminescence. Potency, µM (series often up to 46.3 µM), actives largely listed as inhibitors. hit rate 1.6% among 76,000; calls by dose curve; note: nearly all actives have a fitted effect of over 60% in size
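HEK293 cells stably expressing human Npr1 and cGMP GloSensor pGS-40F, loaded 2 h with 2% GloSensor reagent, given compound 30 min at room temperature. Luminescence read before and 20 min after 0.1 nM hNppA.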
Luciferase inh – Firefly luciferase inhibition profiling of diverse chemical library using quantitative high-throughput screening | Luciferin 4-monooxygenase (Photinus pyralis), P08659 | purified P. pyralis luciferase, luminescence, biochemical | Potency, µM (series often up to 115 µM), actives largely listed as inhibitors | hit rate 2.5% among 76,000; note: nearly all actives have a fitted effect of over 65% in size
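Luminescence read by CCD imaging after purified firefly luciferase (10nM final) was added to substrate buffer holding 10uM D-luciferin and 10uM ATP, pH 7.5, pre-dosed with compound.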
NPR1 antag cnf – Natriuretic polypeptide receptor (hNpr1) antagonism - Confirmation | shares compounds with hNpr1 antagonist | HEK293 hNpr1 cGMP GloSensor luminescence, ANP-stimulated | Potency, µM (titrated, usually from 57.6 µM), hits mostly inhibitors | hit rate 76% among 1,400; calls by dose curve; note: nearly all actives have a fitted effect of over 70% in size
Npr2 selectivity – Natriuretic polypeptide receptor (hNpr2) antagonism - Subtype selectivity assay; HEK293 hNpr2 GloSensor cGMP luminescence, CNP-stimulated; shares compounds with hNpr1 antagonist; Potency, µM (highest dose often 57.6 µM), hits mostly inhibitors; hit rate 67% among 1,400; calls by dose curve; note: nearly all actives have a fitted effect of over 70% in size
FLuc counter – Natriuretic polypeptide receptor (hNpr1) antagonism - Confirmation firefly luciferase (FLuc) inhibition counterscreen; AID 1347047, 2019; hit rate 0.7% among 1,400; purified FLuc enzyme, luminescence, Km substrate; Potency, µM (highest dose often 57.6 µM), most hits filed as inhibitors; shares compounds with hNpr1 antagonist
GloSensor ctrl – Natriuretic polypeptide receptor (hNpr1) antagonism - Counterscreen GloSensor control cell line. hit rate 69% among 1,400. Potency, µM (top dose mostly 57.6 µM), most hits filed as inhibitors. HEK293 GloSensor cGMP, SNP-stimulated, luminescence. shares compounds with hNpr1 antagonist; calls by dose curve; note: nearly all actives have a fitted effect of over 70% in size
Large screens that a line does not name were inactive (follow-up assays come after a bar, where shown). Rows were chosen to be rich in hits. Some 10% of all compounds tested hit in one or more screens of this group. Unless noted, calls come from the whole dose curve; as a rule, active = well fitted curve in the direction sought with a large enough effect; inconclusive = small, poorly fitted or top-dose-only effect, or another doubt; inactive = no such curve, though single readings can be large; an effect the other way counts as inactive or inconclusive.

COc1ccc(-n2nc3n(c2=O)CCN(C(=O)c2ccccc2)C3)cc1	none (no result: hNpr1 antagonist, Luciferase inh)
COc1ccc(CNC(=O)c2ccc(Cn3ccn4nc5c(c4c3=O)CCCC5)cc2)cc1OC	3T3 cytotox inconclusive, HEK cytotox 22µM, hNpr1 antagonist 11µM | NPR1 antag cnf 27µM | Npr2 selectivity 24µM | FLuc counter inactive | GloSensor ctrl 24µM
Cc1ccc(F)c(C(CC(=O)NCc2ccco2)c2c[nH]c3ccc([N+](=O)[O-])cc23)c1 (centres undefined)	3T3 cytotox 32µM, HEK cytotox 40µM | NPR1 antag cnf inconclusive | Npr2 selectivity inconclusive | FLuc counter inactive | GloSensor ctrl inconclusive
O=C(Nc1ccncc1)C1=NO[C@@H]2CN(CCc3ccccc3)C[C@H]12	3T3 cytotox inconclusive, HEK cytotox inconclusive, hNpr1 antagonist inconclusive | NPR1 antag cnf 40µM | Npr2 selectivity inconclusive | FLuc counter inactive | GloSensor ctrl 35µM
COc1ccc(C(=O)N2CCC(Cc3nc(-c4ccccc4)no3)CC2)cc1F	3T3 cytotox inconclusive, HEK cytotox inconclusive, hNpr1 antagonist 3.2µM | NPR1 antag cnf 3.1µM | Npr2 selectivity 3.1µM | FLuc counter inactive | GloSensor ctrl 3.1µM
COc1ccccc1OCCNC(=O)C1CCN(c2cc(C(F)(F)F)nc(C)n2)CC1	3T3 cytotox inconclusive, HEK cytotox inconclusive, hNpr1 antagonist inconclusive | NPR1 antag cnf inactive | Npr2 selectivity inactive | FLuc counter inactive | GloSensor ctrl inactive
Cc1nsc(NC(=O)NC23CC4CC(C2)CC(C(C)C)(C4)C3)n1	3T3 cytotox inconclusive, HEK cytotox 32µM, hNpr1 antagonist 13µM | NPR1 antag cnf 31µM | Npr2 selectivity 27µM | FLuc counter inactive | GloSensor ctrl inconclusive
Cc1ncsc1C(=O)N1CCNc2cnc(Nc3cccc(F)c3)nc2C1	3T3 cytotox inconclusive, HEK cytotox inconclusive, hNpr1 antagonist 14.1µM | NPR1 antag cnf 12.5µM | Npr2 selectivity 17.7µM | FLuc counter inactive | GloSensor ctrl 11.1µM
N#CC1C(=O)Nc2scc(-c3ccc(-c4ccccc4O)cc3)c2C1=O (centres undefined)	none (no result: 3T3 cytotox, HEK cytotox, hNpr1 antagonist, Luciferase inh)
Cc1ccccc1-c1cnc2[nH]cc(CC(=O)N3CCCC3)c2c1	3T3 cytotox inconclusive, HEK cytotox 89µM, hNpr1 antagonist 3.5µM | NPR1 antag cnf 7.9µM | Npr2 selectivity 11µM | FLuc counter inactive | GloSensor ctrl 7µM
CC(C)(C)CC(=O)N1CCCC(C(=O)Nc2cccc(-c3ccc(F)cc3)c2)C1 (centres undefined)	3T3 cytotox inconclusive, GPT2 inh inconclusive, HEK cytotox inconclusive
COc1ccc(NC(=O)Cn2c(N(C)Cc3ccccc3)nc(C)cc2=O)cc1OC	3T3 cytotox inconclusive, HEK cytotox inconclusive, hNpr1 antagonist 4.5µM | NPR1 antag cnf 6.9µM | Npr2 selectivity 11µM | FLuc counter inactive | GloSensor ctrl 7.7µM
COc1cccc(-c2c(C(=O)NC3CC3)nc3sccn23)c1	none (no result: hNpr1 antagonist, Luciferase inh)
